Read-out in experiment [1]: Interleukin-8 (IL8), CXCL8 (gene 3576)
As to the kind of experiment: BSK_3C_IL8: BioMAP Diversity Plus: 3C Assay for Interleukin-8 (IL8) Biomarker Activity (AID 2283020). The conditions noted are these: primary human endothelial cells (HUVEC); actives raise or lower the signal. The essentials: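 Endothelial primary cells of human umbilical vein origin are dosed with chemical; after 24 h the IL-8 biomarker is measured by ELISA, and concentration–response is fitted in both directions versus DMSO.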

Read-out in experiment [2]: Monokine induced gamma interferon (MIG), CXCL9 (gene 4283)
As to the kind of experiment: BSK_3C_MIG: BioMAP Diversity Plus: 3C Assay for Monokine induced gamma interferon (MIG) Biomarker Activity (AID 2283021).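 On AC50: MIG protein level measured by immunoassay in the treated endothelial cultures.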 The conditions noted are these: primary human endothelial cells (HUVEC); actives raise or lower the signal. The essentials: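 Endothelial primary cells (human umbilical vein) are dosed with test chemical in the 3C system. MIG levels are measured by ELISA at 24 h and fitted in both directions relative to DMSO.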

A short description of experiment [3]: BSK_3C_SRB: Viability Assessment in the BioMAP Diversity Plus: 3C Assay (AID 2283023).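 Further: fitted both ways against DMSO so a hit may be signal rise or drop.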 The settings on record: primary human endothelial cells (HUVEC). In short, it runs like this: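 Human umbilical vein endothelial cells in the 3C system, treated 24 h. Total protein measured by 0.1% sulforhodamine B staining after 10% TCA fixation, read at 560 nm; bidirectional fit versus DMSO.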

Read-out in experiment [4]: Matrix Metallopeptidase 1 (MMP1), MMP1 (gene 4312)
The experiment is described as follows: BSK_BE3C_MMP1: BioMAP Diversity Plus: BE3C Assay for Matrix Metallopeptidase 1 (MMP1) Biomarker Activity (AID 2283024). The settings on record: primary human bronchial epithelial cells; actives raise or lower the signal. In short, it runs like this:
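MMP1 signal, measured by ELISA after a 24 h chemical exposure of human primary bronchial epithelial cells, is analysed with bidirectional fitting using DMSO as negative control.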

A short description of experiment [5]: BSK_3C_Vis: BioMAP Diversity Plus: 3C Assay for Morphology Visualization (AID 2283025).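 Further: fitted both ways so gain or loss versus DMSO counts.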 The conditions noted are these: primary human endothelial cells (HUVEC). In short, it runs like this: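 Morphology read by light microscopy serves as a background control for the multiplexed 3C assay in human umbilical vein endothelial cells, taken 24 h after dosing, with DMSO as the negative control and bidirectional curve fitting.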

Read-out in experiment [6]: Pselectin, SELP (gene 6403)
As to the kind of experiment: BSK_4H_Pselectin: BioMAP Diversity Plus: 4H Assay for Pselectin Biomarker Activity (AID 2283026). The conditions noted are these: primary human endothelial cells (HUVEC); actives raise or lower the signal. The essentials:
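Endothelial primary cells (human umbilical vein) are dosed, incubated 24 h, and assayed for surface P-selectin by ELISA; responses in either direction are fitted relative to the DMSO negative control.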

A short description of experiment [7]: BSK_4H_SRB: Viability Assessment in the BioMAP Diversity Plus: 4H Assay (AID 2283027).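 Further: cells exposed to compound for 24 h before staining.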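 On AC50: curves fitted both ways versus DMSO so AC50 may be loss or gain.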 The conditions noted are these: primary human endothelial cells (HUVEC). In short, it runs like this:
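HUVEC, 24 h post-dose; 10% TCA fix, 0.1% SRB stain, A560 nm. Total protein = overt cytotoxicity, parallel to biomarker read. Bidirectional fit vs DMSO baseline.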

Experiment [8] is described as follows: BSK_BE3C_SRB: Viability Assessment in the BioMAP Diversity Plus: BE3C Assay (AID 2283028). The conditions noted are these: primary human bronchial epithelial cells. The essentials: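 Human bronchial epithelial primary cells in confluent culture, 24 h after chemical dosing; total protein by 0.1% SRB staining after 10% TCA fixation, read at 560 nm. Bidirectional fitting versus DMSO baseline.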

Read-out in experiment [9]: Thrombomodulin, THBD (gene 7056)
As to the kind of experiment: BSK_3C_Thrombomodulin: BioMAP Diversity Plus: 3C Assay for Thrombomodulin Biomarker Activity (AID 2283029). The conditions noted are these: primary human endothelial cells (HUVEC); actives raise or lower the signal. In short, it runs like this: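 Endothelial cells from umbilical vein are dosed with test chemical and incubated 24 h. Thrombomodulin is then quantified by ELISA, with DMSO serving as negative control and activity baseline.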

Read-out in experiment [10]: Urokinase-type plasminogen activator receptor (uPAR), PLAUR (gene 5329)
As to the kind of experiment: BSK_4H_uPAR: BioMAP Diversity Plus: 4H Assay for Urokinase-type plasminogen activator receptor (uPAR) Biomarker Activity (AID 2283030). The conditions noted are these: primary human endothelial cells (HUVEC); actives raise or lower the signal. In short, it runs like this: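 Human umbilical vein endothelial cells in the 4H system, 24 h after chemical dosing. Cell-surface uPAR measured by ELISA, fitted in both directions versus DMSO; cytotoxicity checked by SRB total protein in parallel cultures.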

Read-out in experiment [11]: Vascular endothelial growth factor receptor 2 (Homo sapiens) (UniProt P35968)
As to the kind of experiment: BSK_4H_VEGFRII: BioMAP Diversity Plus: 4H Assay for Vascular endothelial growth factor receptor 2 (VEGFR2) Biomarker Activity (AID 2283031).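 On AC50: cell-surface VEGFR2 protein level quantified by ELISA.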 The settings on record: primary human endothelial cells (HUVEC); actives raise or lower the signal. In short, it runs like this:
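Primary human umbilical vein endothelial cells (4H system), 24 h exposure; cell-surface VEGFR2 measured by ELISA. Bidirectional fitting versus DMSO; cytotoxicity checked in parallel by SRB total-protein staining.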

Read-out in experiment [12]: Human Leukocyte Antigen - DR isotype (HLADR), HLA-DRA (gene 3122)
The experiment is described as follows: BSK_BE3C_HLADR: BioMAP Diversity Plus: BE3C Assay for Human Leukocyte Antigen - DR isotype (HLADR) Biomarker Activity (AID 2283032). The conditions noted are these: primary human bronchial epithelial cells; actives raise or lower the signal. The essentials: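 Chemicals are dosed onto BE3C bronchial epithelial cultures of human origin and left 24 h. HLA-DR is then measured by ELISA, and the endpoint is fitted in both directions using DMSO as the activity baseline.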

Read-out in experiment [13]: Vascular cell adhesion molecule 1 (VCAM1), VCAM1 (gene 7412)
The experiment is described as follows: BSK_4H_VCAM1: BioMAP Diversity Plus: 4H Assay for Vascular cell adhesion molecule 1 (VCAM1) Biomarker Activity (AID 2283033).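 On outcome: cell-surface VCAM-1 protein measured by ELISA.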 The conditions noted are these: primary human endothelial cells (HUVEC); actives raise or lower the signal. In short, it runs like this:
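Chemicals are added to primary human umbilical vein endothelial cells. After 24 h, VCAM-1 levels are measured by ELISA. Values come from bidirectional fitting referenced to DMSO.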

Read-out in experiment [14]: Interferon-gamma inducible Protein 10 (IP10), CXCL10 (gene 3627)
As to the kind of experiment: BSK_BE3C_IP10: BioMAP Diversity Plus: BE3C Assay for Interferon-gamma inducible Protein 10 (IP10) Biomarker Activity (AID 2283034). The conditions noted are these: primary human bronchial epithelial cells; actives raise or lower the signal. In short, it runs like this: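 IP-10 quantified by ELISA serves as the endpoint. Cells: primary human bronchial epithelium, read 24 h after compound addition. Activity is derived by bidirectional fitting with DMSO as negative control.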

Read-out in experiment [15]: Monokine induced gamma interferon (MIG), CXCL9 (gene 4283)
As to the kind of experiment: BSK_BE3C_MIG: BioMAP Diversity Plus: BE3C Assay for Monokine induced gamma interferon (MIG) Biomarker Activity (AID 2283035). The settings on record: primary human bronchial epithelial cells; actives raise or lower the signal. The essentials: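 Dose cells (human primary bronchial epithelial), incubate 24 h, quantify MIG by ELISA, then fit concentration–response in both directions relative to DMSO control.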

Read-out in experiment [16]: Transforming growth factor beta 1 (TGFb1), TGFB1 (gene 7040)
As to the kind of experiment: BSK_BE3C_TGFb1: BioMAP Diversity Plus: BE3C Assay for Transforming growth factor beta 1 (TGFb1) Biomarker Activity (AID 2283036;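 further: TGF-b1 protein level measured by ELISA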). The conditions noted are these: primary human bronchial epithelial cells; actives raise or lower the signal. In short, it runs like this:
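Bronchial epithelial primary cells are treated with test chemical, then TGF-b1 is quantified by ELISA after 24 hours. Values derive from bidirectional fitting against DMSO, with cytotoxicity checked by SRB staining in parallel cultures.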

Read-out in experiment [17]: Plasminogen activator inhibitor-1 (PAI1), SERPINE1 (gene 5054)
The experiment is described as follows: BSK_BE3C_PAI1: BioMAP Diversity Plus: BE3C Assay for Plasminogen activator inhibitor-1 (PAI1) Biomarker Activity (AID 2283037). The settings on record: primary human bronchial epithelial cells; actives raise or lower the signal. In short, it runs like this:
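Values derive from bidirectional fitting against DMSO baseline of PAI-1 levels, measured by ELISA in human bronchial epithelial cells 24 h after compound addition.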

Read-out in experiment [18]: urokinase plasminogen activator (uPA), PLAU (gene 5328)
The experiment is described as follows: BSK_BE3C_uPA: BioMAP Diversity Plus: BE3C Assay for urokinase plasminogen activator (uPA) Biomarker Activity (AID 2283038).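 On outcome: uPA protein level quantified by ELISA in cell cultures; uPA read one day after compound addition.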 The conditions noted are these: primary human bronchial epithelial cells; actives raise or lower the signal. In short, it runs like this: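 Primary human bronchial epithelial cells, uPA measured by ELISA 24 h after dosing. Bidirectional change relative to DMSO; cytotoxicity checked in parallel cultures by sulforhodamine B total-protein staining.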

Read-out in experiment [19]: Urokinase-type plasminogen activator receptor (uPAR), PLAUR (gene 5329)
As to the kind of experiment: BSK_BE3C_uPAR: BioMAP Diversity Plus: BE3C Assay for Urokinase-type plasminogen activator receptor (uPAR) Biomarker Activity (AID 2283039).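 On outcome: cells exposed to compound for one day before measurement.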 The settings on record: primary human bronchial epithelial cells; actives raise or lower the signal. The essentials: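 Steps: dose human primary bronchial epithelial cells, incubate 24 h, measure uPAR by ELISA, then fit gain- or loss-of-signal response bidirectionally relative to DMSO.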

The target in experiment [20] is human Vitamin D Receptor (VDR), VDR (gene 7421) (UniProt P11473). The experiment is described as follows: ATG_VDR_TRANS: Attagene TRANS-FACTORIAL HepG2 Assay for human Vitamin D Receptor (VDR) (AID 2283022; active means hit-call score of the fitted dose curve at least 0.9, where 1 is the maximum). In short, it runs like this:
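HepG2 cells were transiently transfected with GAL4-UAS reporter units and a chimeric VDR-Gal4 construct, then dosed for 24 hours. Reporter mRNA was quantified by RT-PCR, fluorescent labeling, HpaI digestion and capillary electrophoresis; gain of signal analysed vs DMSO.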

Records with an inconclusive call do not appear. Activity calls are given as the source filed them. How the source made its calls, unless noted: active means hit-call score of the fitted dose curve at least 0.9, where 1 is the maximum; inactive means score below 0.9.

human Vitamin D Receptor (VDR), VDR (gene 7421), sequence (P11473 whole entry, looked up, the tested form may be a part): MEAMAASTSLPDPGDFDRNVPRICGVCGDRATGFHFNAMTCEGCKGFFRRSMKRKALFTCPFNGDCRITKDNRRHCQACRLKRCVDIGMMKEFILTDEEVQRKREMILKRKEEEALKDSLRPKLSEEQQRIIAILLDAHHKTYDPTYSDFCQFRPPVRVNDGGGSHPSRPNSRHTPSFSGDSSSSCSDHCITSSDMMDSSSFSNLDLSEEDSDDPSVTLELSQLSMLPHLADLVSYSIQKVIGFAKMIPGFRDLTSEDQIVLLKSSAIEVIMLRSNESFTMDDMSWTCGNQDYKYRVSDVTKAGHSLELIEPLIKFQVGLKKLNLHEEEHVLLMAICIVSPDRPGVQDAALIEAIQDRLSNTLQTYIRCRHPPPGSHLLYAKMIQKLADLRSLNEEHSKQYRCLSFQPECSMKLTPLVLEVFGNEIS

In general, AC50 refers to the concentration giving half of the maximal activity seen. Regarding `Cc1ccc(C(=O)c2ccccc2)cc1`, the AC50 is 0.0156 µM (active) in [1]; 31.5 µM (active) in experiment [3]; 38.9 µM (active) in [5]; 31.2 µM (active) in experiment [6]; 36.5 µM (active) in experiment [7]; 30.2 µM (active) in experiment [13]. For the same compound, the result in [2], in experiment [4], in experiment [8], in [9], in experiment [10] and in experiment [11] was inactive. Further, the outcome in experiment [12], in [14], in experiment [15], in experiment [16], in experiment [17] and in experiment [18] was inactive. Besides, the outcome in [19] was inactive.

Consider `O=C(O)C(=O)O`, for which the outcome in experiment [20] was inactive.

Turning to `Cc1ccc(N=Nc2c(O)ccc3ccccc23)c(C)c1`, the outcome in experiment [1], in [2], in experiment [3], in experiment [4], in [6] and in experiment [7] was inactive. The outcome in [8], in experiment [9], in [10], in [11], in [15] and in [16] was inactive. The AC50 in [5] was 19.9 µM (active); in experiment [12] it was 10 µM (active); in experiment [13], 9.98 µM (active); in experiment [14] it was 3.88 µM (active); in [17] it was 10 µM (active); in experiment [18], 10 µM (active). Besides, the half-maximal activity concentration (AC50) in [19] is 4.02 µM (active).

For the compound `CS(=O)(=O)c1ccc([C@@H](CC2CCCC2)C(=O)Nc2cnccn2)cc1Cl`, the outcome in experiment [1], in [2], in experiment [5], in [6], in experiment [8] and in experiment [9] was inactive. Further, the result in experiment [11], in experiment [12], in [13], in experiment [15], in experiment [16] and in experiment [18] was inactive. Besides, the result in experiment [19] was inactive. For the same compound, the AC50 was 30.3 µM (active) in [3]; 9.05 µM (active) in [4]; 19.2 µM (active) in [7]; 22.7 µM (active) in experiment [10]; 31 µM (active) in experiment [14]; 29.2 µM (active) in experiment [17].

`CCC1CO1` (centres undefined): the result in experiment [20] was inactive.

In the case of `C=COC(=O)C(C)(C)CCCCCC`, the AC50 in experiment [1] is 30.2 µM (active); in [2], 33.9 µM (active); in experiment [3] it was 34.6 µM (active); in [4], 3.97 µM (active); in [5] it was 37.8 µM (active); in experiment [6], 32.4 µM (active). For the same compound, the AC50 in experiment [7] is 34.3 µM (active); in experiment [9], 20 µM (active); in experiment [10], 32.6 µM (active); in [11] it was 25.6 µM (active); in [12] it was 24.8 µM (active); in experiment [13], 30.2 µM (active). Moreover, the AC50 in experiment [14] was 33.5 µM (active); in experiment [17], 29.4 µM (active); in experiment [18] it was 20 µM (active). The outcome in experiment [8], in experiment [15], in experiment [16] and in experiment [19] was inactive.

Regarding `CCCCCCOC(=O)c1ccc(O)cc1`, in experiment [20], the compound was classed as inactive.

For the origin of these results see PubChem BioAssay (EPA / NIEHS).
